Laboratory results as given in PubChem BioAssay (NCATS).
Where “and” joins values, the source holds several entries; their conditions need not be identical. Identical values can stand only once. Results filed as inconclusive are left out. Calls of active or inactive are those of the source. Calls follow the shape of the dose curve; as a rule, active = well fitted curve in the direction sought with a large enough effect; inconclusive = small, poorly fitted or top-dose-only effect, or another doubt; inactive = no such curve, though single readings can be large; an effect the other way counts as inactive or inconclusive.

Key:
[1] = molecular target: Cellular tumor antigen p53 (Homo sapiens) (UniProt P04637); test: Primary qHTS for small molecule compounds that upregulate eGFP-tagged delta133p53alpha (in N-terminal) cells. (AID 2060322); conditions: NCI-H358 eGFP-delta133p53alpha fluorescence, 24 h; activation: active compounds read high; also: nearly all actives have a fitted effect of over 75% in size; also: potency is read from the fitted curve at half-maximal effect;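 as to activation: cells pre-induced with doxycycline then dosed without doxycycline; series mostly up to about 56 µM; 0% = DMSO vehicle and 100% = reference activator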
Outline: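 NCI-H358 cells pre-induced 24 h with 10 ng/ml doxycycline for eGFP-delta133p53alpha, plated dox-free and exposed 24 h at 37C to titrated compounds. Fixed, Hoechst-stained; gated GFP peak intensity by laser scanning cytometry, normalized to DMSO (0%) and 57.5 uM 5-azacytidine (100%).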

[2] = molecular target: Aldehyde dehydrogenase, mitochondrial (Homo sapiens) (UniProt P05091); test: qHTS for Inhibitors of the Aldehyde Dehydrogenase Family (ALDH2) Primary screen (AID 2061308);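 also: plate controls were vehicle for no effect and reference inhibitor for full effect; nearly all actives have a fitted effect of over 55% in size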
[3] = molecular target: Retinaldehyde dehydrogenase 3 (Homo sapiens) (UniProt P47895); test: qHTS for Inhibitors of the Aldehyde Dehydrogenase Family (ALDH1A3) Primary screen (AID 2061315);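 also: plate controls were DMSO vehicle for no effect and reference inhibitor for full effect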
[4] = BET inhibitor-based combinations targeting novel dependencies in MECOM-rearranged (r) AML: OCI-AML3 cell line (AID 2202232); conditions: Potency: OCI-AML3 viability; also: potency is read from the fitted curve at half-maximal effect; nearly all actives have a fitted effect of over 35% in size
Outline: (§1)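 AML cell lines seeded at 500 cells/well, treated with 11-point dose curves for 48 h. Viability by CellTiter-Glo luminescence, normalised to DMSO and empty wells; activity expressed as AUC and per-cell-line Z-transformed AUC.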

[5] = BET inhibitor-based combinations targeting novel dependencies in MECOM-rearranged (r) AML: MV-4-11 cell line (AID 2202233); also: nearly all actives have a fitted effect of over 45% in size; also: potency is read from the fitted curve at half-maximal effect
Outline: (§2)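 Cells at 500/well were exposed for 48 hr to MIPE v5.0 drugs as 11-point dose curves. Viability was read by CellTiter-Glo luminescence and normalized to DMSO and empty-well controls. Activity was expressed as AUC and per-cell-line Z-AUC.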

[6] = BET inhibitor-based combinations targeting novel dependencies in MECOM-rearranged (r) AML: UCSD-AML1 cell line (AID 2202235); also: nearly all actives have a fitted effect of over 40% in size; also: potency is read from the fitted curve at half-maximal effect
Outline: as §2

[7] = BET inhibitor-based combinations targeting novel dependencies in MECOM-rearranged (r) AML: AML-194 cell line (AID 2202237; also: nearly all actives have a fitted effect of over 40% in size; also: potency is read from the fitted curve at half-maximal effect)
Outline: as §1

[8] = BET inhibitor-based combinations targeting novel dependencies in MECOM-rearranged (r) AML: HNT-34 cell line (AID 2202234); also: nearly all actives have a fitted effect of over 35% in size; also: potency is read from the fitted curve at half-maximal effect
Outline: as §2

[9] = BET inhibitor-based combinations targeting novel dependencies in MECOM-rearranged (r) AML: AML-191 cell line (AID 2202236; also: nearly all actives have a fitted effect of over 35% in size; also: potency is read from the fitted curve at half-maximal effect)
Outline: as §1

Cellular tumor antigen p53 (Homo sapiens), sequence (P04637 whole entry, looked up): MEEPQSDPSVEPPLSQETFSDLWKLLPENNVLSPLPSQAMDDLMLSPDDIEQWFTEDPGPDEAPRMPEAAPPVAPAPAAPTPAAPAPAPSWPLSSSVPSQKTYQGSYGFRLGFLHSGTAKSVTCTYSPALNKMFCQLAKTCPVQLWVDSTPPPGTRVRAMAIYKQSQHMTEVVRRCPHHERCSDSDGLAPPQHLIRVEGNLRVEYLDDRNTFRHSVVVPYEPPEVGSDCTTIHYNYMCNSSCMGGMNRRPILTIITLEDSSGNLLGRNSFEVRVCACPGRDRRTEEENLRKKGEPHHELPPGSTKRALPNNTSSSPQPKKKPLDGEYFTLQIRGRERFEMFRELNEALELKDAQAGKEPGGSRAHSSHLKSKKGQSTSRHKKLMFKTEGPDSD

CCN(CCCOc1ccc2c(Nc3cc(CC(=O)Nc4cccc(F)c4)[nH]n3)ncnc2c1)CCOP(=O)(O)O
inactive: activation [1] 15.2% | Potency [2] | Potency [3] | Potency [6]
active: Potency [4] 0.468 µM | Potency [5] 0.372 µM | Potency [7] 0.662 µM

Nc1ncnc2c1c(-c1cccc(OCc3ccccc3)c1)cn2C1CC(CN2CCCC2)C1 (stereo unspecified)
inactive: activation [1] 31.8% | Potency [2] | Potency [3]
active: Potency [5] 2.63 µM | Potency [8] 18.6 µM | Potency [9] 20.9 µM

CC(O)c1cc(C(=O)N[C@@H](C)Cn2ccc(-c3ccc(C#N)c(Cl)c3)n2)n[nH]1 (stereo partly specified)
active: Potency [9] 16.6 µM
inactive: activation [1] 1% | Potency [2] | Potency [3] | Potency [5] | Potency [6] | Potency [7]

CN(C)CC(C)(C)CNc1nn2c(-c3ccccc3)nnc2cc1C1CCC1
inactive: activation [1] -1.72% and 7.14% | Potency [2] | Potency [3] | Potency [5] | Potency [6] | Potency [9] | Potency [7]

CC(C)(N)c1ccc(-c2nc3ccccc3nc2-c2ccccc2)cc1
inactive: activation [1] 25% | Potency [2] | Potency [3]
active: Potency [8] 16.6 µM | Potency [9] 20.9 µM

CN(C)CCCNC(=O)c1ccc(-c2cc(O)c3ncccc3c2)cc1
active: Potency [6] 18.6 µM
inactive: activation [1] -8.46% and -17.9% | Potency [2] | Potency [3]

CC(C)[C@](O)(c1ccc2cc(OC(F)F)c(OC(F)F)cc2c1)c1cn[nH]n1
inactive: activation [1] 12.3% | Potency [2] | Potency [3] | Potency [6]
active: Potency [8] 18.6 µM

Clc1ccc(Nc2nnc(Cc3ccncc3)c3ccccc23)cc1
inactive: activation [1] -10.3% and 9.21% and -17% | Potency [2] | Potency [3] | Potency [8] | Potency [9] | Potency [7]

Cc1ccccc1-n1nc(-c2c(-c3ccc(F)cc3)nn3c2NC[C@@H](CO)C3)ccc1=O
inactive: activation [1] 2.68% | Potency [2] | Potency [3] | Potency [5] | Potency [8] | Potency [9] | Potency [7]

CC(C)(O)CCc1ccc(OCc2cc(-c3cccc(OC(F)F)c3)c3ncccc3c2)cc1
active: Potency [5] 18.6 µM
inactive: activation [1] 8.96% | Potency [2] | Potency [3] | Potency [6]

Nc1ncnc2c1c(COc1cccc(Cl)c1)nn2C1CCOCC1
inactive: activation [1] 15.2% | Potency [2] | Potency [3] | Potency [6] | Potency [9]

Cc1cncc2cccc(S(=O)(=O)N3CCCN(C(=O)CN)C[C@@H]3C)c12
inactive: activation [1] -16.4% and -8.59% | Potency [2] | Potency [3]
active: Potency [6] 4.17 µM

NS(=O)(=O)c1ccc(Nc2nc(OCC3CCCCC3)c3[nH]cnc3n2)cc1
inactive: activation [1] -24.8% | Potency [2] | Potency [3]
active: Potency [5] 3.32 µM | Potency [6] 10.5 µM

COc1cc(F)c(F)c(Nc2ccc(I)cc2F)c1NS(=O)(=O)C1(C[C@H](O)CO)CC1
active: Potency [8] 1.32 µM | Potency [6] 0.662 µM
inactive: activation [1] 4.11% | Potency [2] | Potency [3]

Nc1nc(OCc2cc(Br)cs2)c2[nH]cnc2n1
inactive: activation [1] -5% | Potency [2] | Potency [3] | Potency [6] | Potency [7]

CN(C)C(=O)c1cc2cnc(Nc3ccc(N4CCNCC4)cn3)nc2n1C1CCCC1
inactive: activation [1] 15.2% | Potency [2] | Potency [3] | Potency [6] | Potency [9] | Potency [7]

Cc1ccccc1C(=O)c1ccc(Nc2ccc(Br)cc2N)cc1Cl
inactive: activation [1] 19.2% and -0.893% | Potency [2] | Potency [3] | Potency [6] | Potency [7]
active: Potency [5] 18.6 µM | Potency [8] 23.5 µM

COc1cc2nccc(Oc3ccc(NC(=O)Nc4cc(C)on4)c(Cl)c3)c2cc1OC
inactive: Potency [2] | Potency [3]
active: Potency [1] 30.6 µM and 21.3 µM | Potency [5] 1.05 µM | Potency [8] 0.209 µM | Potency [6] 16.6 µM | Potency [9] 7.42 µM | Potency [7] 6.61 µM

CCn1c(=O)c(-c2ccn[nH]2)cc2c(C)nc(N)nc21
active: Potency [5] 5.25 µM | Potency [6] 0.59 µM
inactive: activation [1] 4.46% | Potency [2] | Potency [3]

CC(C)Nc1cc(C(F)(F)F)cc2nc(NC(=O)c3cccnc3)nn12
inactive: activation [1] -46.7% and -1.43% | Potency [2] | Potency [3] | Potency [5] | Potency [9] | Potency [7]

CC1CCC(C(=O)N(c2cc(C#CC(C)(C)C)sc2C(=O)O)C2CCC(O)CC2)CC1 (stereo unspecified)
inactive: activation [1] -32.4% and -8.93% | Potency [2] | Potency [3] | Potency [7]
active: Potency [5] 20.9 µM | Potency [9] 18.6 µM
